Source: PubChem BioAssay (NCATS)
Inconclusive results are not listed. Values without a mark were called inactive. Calls follow the shape of the dose curve; as a rule, active = well fitted cell-killing curve with a large enough effect; inconclusive = small, poorly fitted or top-dose-only effect, or effect the other way; inactive = flat fitted curve, though single readings scatter.

assay: Cell Viability - HUV-EC-C (AID 542); details: HUV-EC-C endothelial cell viability, qHTS; series mostly up to 92.2 µM; activity change, negative = cytotoxicity: at the top concentration; also: nearly all actives have a fitted effect of over 35% in size
Source text: NIH Chemical Genomics Center [NCGC]
NIH Molecular Libraries Screening Centers Network [MLSCN]
National Institutes of Environmental Health Sciences [NIEHS]
National Toxicology Program [NTP]
We have developed a 1536-well cell-based assay for quantitative high throughput screening (qHTS) against a number of cell lines to determine in vitro cytotoxicity of small molecules. This particular assay uses the HUV-EC-C cell line which is derived from normal human vascular endothelial cells.
NCGC Assay Protocol Summary:
The CellTiter-Glo luminescent cell viability assay (Promega) is a homogeneous method to measure the number of viable cells in culture. The end point readout of this assay is based on quantitation of intracellular ATP, an indicator of metabolic activity, using the luciferase reaction. Luciferase catalyzes the oxidation of beetle Luciferin to oxyluciferin and light in the presence of ATP. The luminescent signal is proportional to amount of ATP present.
Using the CellTiter-Glo luminescent cell viability assay, the amount of cellular ATP was measured in the HUV-EC-C cell line with complete culture medium following compound treatment for 40 hours. The assay was performed in opaque white Kalypsys 1536-well plates. In the screen, tamoxifen and doxorubicin were used as positive controls. Library compounds were measured for their ability to cause acute toxicity in the cell line, as reflected by a decrease in intracellular ATP levels, in a concentration-dependent manner. […] AC50 values were determined from concentration-response data modeled with the standard Hill equation.
qHTS protocol for CellTiter Glo HUV-EC-C cellular assay
[Step] [Parameter] [Value] [Description]
1. Reagent; 5 uL; 1000 HUV-EC-C cells/well
2. Time; 5 hr; 37 °C incubation
4. Controls; 23 nL; Tamoxifen 0.34 uM to 100 uM & Doxorubicin 0.02 nM to 100 uM
5. Time; 40 hr; 37 °C incubation
6. Reagent; 5 uL; CellTiter Glo reagent
7. Time; 20 min; Room Temperature
8. Detection; Luminescence; Viewlux plate reader
Keywords: cell viability, cytotoxicity, HUV-EC-C cell line, luminescence, NTPHTS, NTPHTS_NCGC, NIEHS, EPA, DSSTox, MLSMR, MLSCN, NIH Roadmap, qHTS, NCGC
% is scaled to controls: 0 for no effect and ±100 for the full control effect.

Structure (SMILES)	activity change, negative = cytotoxicity
O=[N+]([O-])CCO	-8.75%
ClC(Cl)(Cl)C(Cl)(Cl)Cl	4.21%
O=C(O)C(Cl)(Cl)Br	-13.2%
O=c1ccc(=O)[nH][nH]1	-1.9%
O=S(=O)(O)F	-1.45%
CC(C)(C)OOC(=O)c1ccccc1	0.595%
COC(=O)c1ccccc1N	2.23%
ClC(Cl)Br	-7.42%
N#CC(O)c1ccccc1 (stereo not given)	-12.5%
Oc1c(Cl)c(Cl)cc(Cl)c1Cl	9.77%
ClC=CCl	-3.89%
CC(=O)CCC(C)=O	-3.12%
CCN(CC)N=O	-3.09%
CCCCCCCCCCCCCl	16%
Cc1cc(-c2cc(C)c(N)c(C)c2)cc(C)c1N	-20.9%
C=C(C)CCl	8%
COc1ccccc1N	3.21%
Cc1cc(N=Nc2ccccc2C)ccc1N	-16.3%
BrCC(Br)C1CCC(Br)C(Br)C1 (stereo not given)	-11.4%
CC1CC(=O)O1 (stereo not given)	14.1%

Structure (SMILES)	activity change, negative = cytotoxicity
CCOP(=O)(OCC)OCC	1.34%
N#C/C(N)=C(/N)C#N	3.78%
CN=C=O	11.8%
Nc1ccc(-c2ccc(N)cc2)cc1	3.8%
Cc1cc(-c2ccc(N)c(C)c2)ccc1N	-17.2%
C=CC(=O)OCCO	-10%
Oc1cc(Cl)ccc1Cl	-7.93%
CC(C)(Cl)[N+](=O)[O-]	0.74%
O=[N+]([O-])c1cc(Cl)c(Cl)cc1Cl	-2.44%
Cc1cccc(C)c1N	10.4%
N#CCCCCC#N	-2.01%
Nc1ccc(Oc2ccc(N)cc2)cc1	-11.6%
Nc1ccc2ccccc2c1	-10.8%
CN(C)c1ccccc1	-2.24%
CNC(=O)O/N=C/C(C)(C)S(C)=O (stereo not given)	-3.59%
C=CCCC#N	3.35%
C=CCO	7.59%
Nc1c(Cl)cc([N+](=O)[O-])cc1Cl	-24%
CCOC(=O)C1OC1(C)c1ccccc1 (stereo not given)	-1.42%
C=C(Cl)CSC(=S)N(CC)CC	-2.4%
